# Test results published in PubChem BioAssay (Tox21).
# Values joined by “and” are separate entries in the source; they are usually repeats but may differ in a detail not shown here. Identical values can stand only once. Records with an inconclusive call do not appear. Where a call stands in place of a potency, no number is given. Some compounds were tested as several samples or in several runs, with calls that do not always agree. Active and inactive are the calls of the source. Unless noted, the call rests on the fitted dose curve; in most records, active means well fitted curve in the direction sought with a large enough effect in the repeat runs; inconclusive means weak or mixed curves; inactive means no such curve, though single readings can be large; an effect the other way counts as inactive or inconclusive.
# What was measured:
# [1] = qHTS assay to identify small molecule antagonists of the estrogen receptor alpha (ER-alpha) signaling pathway using the BG1 cell line in the presence of 0.1 nM 17-beta-estradiol - cell viability counter screen (AID 1259241); further: nearly all actives have a fitted effect of over 40% in size; further: potency means the concentration at half of the fitted maximal effect
# Outline: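 Cytotoxicity counter-screen: live-cell protease activity measured by fluorescence (30 min reagent step) in the same wells. Cells were VM7Luc4E2 with endogenous ER-alpha and ERE-driven luciferase, treated 22 hr at 37C alongside 0.1 nM 17beta-estradiol final.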
# [2] = qHTS assay to identify small molecule antagonists of the androgen receptor (AR) signaling pathway using the MDA cell line in the presence of 0.5 nM R1881 - cell viability counter screen (AID 1259242); further: nearly all actives have a fitted effect of over 45% in size; further: potency means the concentration at half of the fitted maximal effect
# Outline: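 Steps: plate MDA-kb2 cells, rest 5 hr at 37C without CO2; pin in compounds in DMSO; add R1881 to 0.5 nM final; incubate 16 hr; add CellTiter-Fluor, 30 min; read fluorescence.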
# [3] = target: Estrogen receptor (Homo sapiens) (UniProt P03372); assay: qHTS assay to identify small molecule antagonists of the estrogen receptor alpha (ER-alpha) signaling pathway using the BG1 cell line in the presence of 0.1 nM 17-beta-estradiol (AID 1259244); further: nearly all actives have a fitted effect of over 50% in size; further: potency means the concentration at half of the fitted maximal effect
# Chain of Estrogen receptor (Homo sapiens) (P03372 whole entry, looked up): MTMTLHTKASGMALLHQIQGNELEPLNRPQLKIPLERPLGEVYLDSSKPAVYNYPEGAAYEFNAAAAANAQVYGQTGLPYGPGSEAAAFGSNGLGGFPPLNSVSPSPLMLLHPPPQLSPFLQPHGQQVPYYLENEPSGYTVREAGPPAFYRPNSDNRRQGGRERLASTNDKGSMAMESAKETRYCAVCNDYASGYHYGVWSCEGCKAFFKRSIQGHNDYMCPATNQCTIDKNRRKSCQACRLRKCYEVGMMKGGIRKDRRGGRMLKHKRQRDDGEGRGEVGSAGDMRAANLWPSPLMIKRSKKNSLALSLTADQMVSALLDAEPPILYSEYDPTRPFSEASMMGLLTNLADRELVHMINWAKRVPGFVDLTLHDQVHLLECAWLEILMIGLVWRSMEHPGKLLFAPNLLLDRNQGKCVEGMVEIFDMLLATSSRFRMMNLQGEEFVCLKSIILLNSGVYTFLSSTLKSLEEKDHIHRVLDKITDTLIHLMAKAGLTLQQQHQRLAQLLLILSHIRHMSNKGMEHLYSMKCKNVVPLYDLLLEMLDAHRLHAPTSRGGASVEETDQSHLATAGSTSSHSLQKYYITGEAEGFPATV
# Outline: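 Antagonist mode: compounds in DMSO are pinned onto VM7Luc4E2 reporter cells, 0.1 nM final 17beta-estradiol is added, and after 22 h at 37C luciferase luminescence is measured with ONE-Glo.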
# [4] = qHTS assay to identify small molecule HDAC inhibitors (AID 1259364); further: potency means the concentration at half of the fitted maximal effect;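 further: wild-type HCT-116 cells with endogenous class I/II HDAC activity; nearly all actives have a fitted effect of over 45% in size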
# Outline: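 Cells (HCT-116, wild type) are seeded at 1,500 per well, incubated overnight, treated with compound in DMSO for 2 hr, then developed with HDAC-Glo I/II reagent for 30 min at room temperature.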
# [5] = qHTS assay to identify small molecule HDAC inhibitors - cell viability counter screen (AID 1259365); further: series mostly up to about 92 µM; nearly all actives have a fitted effect of over 50% in size
# Outline: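 CellTiter-Glo luminescence (30 min, room temperature) reported viability after a 2 h compound exposure at 37 C. Cells: wild-type HCT-116, 1,500 per well, seeded the night before.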
# [6] = qHTS assay to identify small molecule agonists of the sonic hedgehog signaling (Shh) pathway - cell viability counter screen (AID 1259366); further: nearly all actives have a fitted effect of over 50% in size; further: potency means the concentration at half of the fitted maximal effect
# Outline: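 Cytotoxicity counter screen: CellTiter-Fluor reagent added after 23 h compound exposure, then 1 h at 37C and fluorescence read. Cells were 3T3 Gli1-Luc, seeded 2,000 per well and dosed 4 h post-plating.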
# [7] = qHTS assay to identify small molecule antagonists of the sonic hedgehog signaling (Shh) pathway - cell viability counter screen (AID 1259367); further: nearly all actives have a fitted effect of over 55% in size; further: potency means the concentration at half of the fitted maximal effect
# Outline: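 Tox21 library chemicals were tested on a Gli1-Luc NIH/3T3 clone (2,000 cells/well) stimulated by conditioned medium; viability was quantified as fluorescence from CellTiter-Fluor reagent added at 23 hr.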
# [8] = qHTS assay to identify small molecule agonists of the sonic hedgehog signaling (Shh) pathway (AID 1259368; calls by dose curve;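 further: NIH/3T3-derived 3T3Gli1-Luc cells carrying a stable Gli1-driven firefly luciferase reporter; series mostly up to about 92 µM; nearly all actives have a fitted effect of over 15% in size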)
# Outline: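 Cells of a mouse NIH/3T3 clone stably expressing luciferase under the Gli1 transcriptional response element are exposed to test chemicals for 24 hr at 37 C. Pathway activation is detected as a rise in luminescence.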
# [9] = qHTS assay to identify small molecule phospholipidosis (PLD) inducers (AID 1259344; active means well fitted curve in the direction sought with a large enough effect; an effect the other way counts as inactive or inconclusive; further: potency means the concentration at half of the fitted maximal effect)
# Outline: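 Image-based: LipidTOX Red pit count/intensity per well and per cell; HepG2, 24 h compound at 37 C, PFA fixation, Hoechst counterstain.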
SMILES,Potency [1],Potency [2],Potency [3],Potency [4],outcome [5],Potency [6],Potency [7],Potency [8],Potency [9],"viability change, negative = cytotoxic [6]","viability change, negative = cytotoxic [7]",PLD induction [9]
S=C(NC1CCCCC1)NC1CCCCC1,inactive,inactive,53.4 µM (active) and 48.6 µM (active),inactive,inactive,inactive,inactive and 30.6 µM (active),,,,,
c1cc(N(CC2CO2)CC2CO2)ccc1OCC1CO1 (stereo not given),inactive,inactive,inactive,inactive,inactive,61.1 µM (active),27.3 µM (active),inactive,,,,
COC(=O)C1=C(C)NC(C)=C(C(=O)OCCN(C)Cc2ccccc2)C1c1cccc([N+](=O)[O-])c1 (stereo not given),54.2 µM (active),60.8 µM (active) and inactive,68.2 µM (active),inactive,inactive,30.5 µM (active) and 11.9 µM (active),48.3 µM (active) and 2.37 µM (active),inactive,,,,
CC(C)=CCCC(C)CCO (stereo not given),inactive,inactive,inactive,inactive,inactive,inactive,inactive,inactive,,,,
O=C(c1ccccc1)c1ccc(O)cc1O,inactive,inactive,inactive,inactive,inactive,inactive,55.5 µM (active) and inactive,inactive,,,,
OC(CCl)CCl,inactive,inactive,inactive,inactive,inactive,inactive,inactive,inactive,,,,
COc1ccccc1/C=C/C=O,inactive,inactive,inactive,inactive,inactive,inactive,inactive,inactive,,,,
CCCCC/C=C/C=C/C=O,inactive,inactive,,inactive,inactive,inactive,inactive,inactive,,,,
CC(=O)O[C@]1(C(C)=O)CC[C@H]2[C@@H]3C=C(Cl)C4=CC(=O)[C@@H]5C[C@@H]5[C@]4(C)[C@H]3CC[C@@]21C,inactive,inactive,,inactive,inactive,inactive,inactive,inactive,,,,
COc1ccc(C(=O)CC(=O)c2ccc(C(C)(C)C)cc2)cc1,inactive,inactive,,inactive,inactive,inactive,inactive,inactive,inactive,,,
Clc1nc(Cl)c(Cl)c(Cl)c1Cl,inactive,inactive,,inactive,inactive,inactive,inactive,inactive,,,,
O=c1oc(=O)c2cc3c(=O)oc(=O)c3cc12,inactive,inactive,,inactive,inactive,inactive,inactive,inactive,,,,
CCC(C)c1ccccc1O (stereo not given),inactive,inactive,,inactive,inactive,inactive,inactive,inactive,,,,
O=C(c1ccc(OCCN2CCCCC2)cc1)c1c(-c2ccc(O)cc2)sc2cc(O)ccc12,,61.2 µM (active) and inactive,,inactive,inactive,24.4 µM (active) and 24.3 µM (active) and 11.9 µM (active),24.4 µM (active) and 30.6 µM (active),inactive,inactive,,,
O=C1c2cccc(O)c2C(=O)c2c(O)cccc21,inactive,inactive,,,inactive,inactive,inactive,inactive,inactive,,,
O=C(Nc1ccc([N+](=O)[O-])cc1Cl)c1cc(Cl)ccc1O,,2.17 µM (active) and 1.46 µM (active),2.43 µM (active) and 1.64 µM (active),969 nM (active) and 580 nM (active),inactive,68.6 µM (active),30.6 µM (active),inactive,inactive,-20.9% [at 19 µM] (inactive),-21.1% [at 19 µM] (inactive),
COc1c(Cl)c(Cl)c(Cl)c(Cl)c1Cl,inactive,inactive,,inactive,inactive,inactive,inactive,inactive,,,,
O=P(O)(O)O,inactive,inactive,,inactive,inactive,inactive,inactive,inactive,inactive,,,
O=CCc1ccccc1,inactive,inactive,,inactive,inactive,inactive,inactive,inactive,,,,
Cc1c(OCC(F)(F)F)ccnc1CS(=O)c1nc2ccccc2[nH]1 (stereo not given),inactive,inactive,,inactive,inactive,inactive,inactive,inactive,inactive,,,
Nc1ccc(S(=O)(=O)Nc2cnc3ccccc3n2)cc1,inactive,inactive,,inactive,inactive,inactive,inactive,inactive,inactive,,,
O=C1OC2(c3cc(Br)c(O)c(Br)c3Oc3c2cc(Br)c(O)c3Br)c2c(Cl)c(Cl)c(Cl)c(Cl)c21,8.64 µM (active) and 23.4 µM (active),6.12 µM (active) and 18.6 µM (active),,inactive,inactive,9.7 µM (active) and 16.6 µM (active),3.86 µM (active) and 14.8 µM (active),inactive,,,,
CCCCc1oc2ccccc2c1C(=O)c1cc(I)c(OCCN(CC)CC)c(I)c1,inactive,,inactive,inactive,inactive,43.6 µM (active),inactive,inactive,10 µM (active),,,-0.301% [at 7.66 µM] (inactive)
CC(C)=CCC/C(C)=C\CO,inactive,inactive,,inactive,inactive,inactive,inactive,inactive,,,,
CC(C)CC(C)(O)C#CC(C)(O)CC(C)C (stereo not given),inactive,inactive,,inactive,inactive,13.4 µM (active) and inactive,30 µM (active) and inactive,inactive,,,,
CCCCCCCCCC(=O)OC,inactive,inactive,,inactive,inactive,inactive,inactive,inactive,,,,
CCOC(=O)C(C#N)=C(c1ccccc1)c1ccccc1,inactive,inactive,,inactive,inactive,inactive,inactive,inactive,inactive,,,
